Screening data (PubChem BioAssay)
Shown is part of a subset that was picked to be rich in hits.
EZH2 inh – blocks human EZH2/PRC2 H3K27 methylation; Q15910; DELFIA TRF, 1 h; inhibition, % at 12.5 µM; hit rate 0.35% among 57,000;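 active means mean inhibition of replicates at least 50% and every single replicate also reaching 50%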;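 further: dimethyl H3K27 on biotinylated H3 21-44 peptide detected by antibody; plate controls were median neutral control wells for no effect and median positive control wells for full effect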
Target sequence (Q15910 whole entry, looked up): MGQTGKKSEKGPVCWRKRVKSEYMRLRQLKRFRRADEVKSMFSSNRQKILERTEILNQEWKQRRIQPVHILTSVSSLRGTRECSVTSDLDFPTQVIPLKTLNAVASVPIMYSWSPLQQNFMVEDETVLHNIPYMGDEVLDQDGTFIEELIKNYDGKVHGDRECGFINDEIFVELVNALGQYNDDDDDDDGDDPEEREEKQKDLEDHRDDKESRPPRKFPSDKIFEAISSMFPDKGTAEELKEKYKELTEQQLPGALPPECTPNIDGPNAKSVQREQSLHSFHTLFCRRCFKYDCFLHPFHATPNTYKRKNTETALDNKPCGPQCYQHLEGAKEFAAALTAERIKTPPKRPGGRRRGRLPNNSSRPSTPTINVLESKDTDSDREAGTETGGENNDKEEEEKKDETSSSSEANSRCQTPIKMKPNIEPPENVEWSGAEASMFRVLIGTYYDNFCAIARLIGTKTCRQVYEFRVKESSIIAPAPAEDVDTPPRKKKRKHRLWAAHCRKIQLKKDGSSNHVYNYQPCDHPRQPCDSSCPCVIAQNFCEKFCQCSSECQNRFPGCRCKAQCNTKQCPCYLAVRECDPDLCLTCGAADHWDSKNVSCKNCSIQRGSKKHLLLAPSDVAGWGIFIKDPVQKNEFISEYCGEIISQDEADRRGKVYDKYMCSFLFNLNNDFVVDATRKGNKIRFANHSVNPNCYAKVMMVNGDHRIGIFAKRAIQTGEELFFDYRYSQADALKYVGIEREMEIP
The depositor's hits bear a star.

SMILES	EZH2 inh
COc1ccc(-c2nc(SCC(=O)Nc3cccc(Br)c3)n[nH]2)cc1	2.0
COc1ccc(NC(=O)CSc2nnc(C)c(=O)[nH]2)cc1Cl	-13.0
C=CCOC(=O)C1=C[C@H](c2coc3ccccc3c2=O)C[C@H](OCc2ccc(CO)cc2)O1	0.1
COc1ccc(CCc2cc(OC)cc(=O)o2)cc1	52.1*
COc1ccc(OCc2nc3ccccc3n2Cc2c(F)cccc2Cl)cc1	27.9
O=C(c1cnc2ccccn12)C(F)(F)SCc1c(Cl)cccc1Cl	58.6*
COc1ccc(CCNS(=O)(=O)c2cc(C)ccc2OC)cc1	-1.0
CC(C)C(=O)Nc1sc2c(c1C(=O)Nc1cccnc1)CCCC2	4.6
CCOC(=O)c1c(CSc2cccc3cccnc23)nc2c3ccccc3ccn12	19.0
O=c1cc(-c2ccc(O)cc2)oc2cc(O[C@@H]3O[C@H](CO)[C@@H](O)[C@H](O)[C@H]3O[C@@H]3OC[C@](O)(CO)[C@H]3O)cc(O)c12	-10.9
O=C(NO)c1cccc(C(=O)N/N=C/c2cc3c(cc2Br)OCO3)c1	8.5
CC(C)CC(=O)c1c(O)cc(O)cc1OC1OC(COC(=O)c2cc(O)c(O)c(O)c2)C(O)C(O)C1O (stereo not drawn)	93.9*
COc1c(Cl)ccc(Cl)c1C(=O)Nc1ccc(S(=O)(=O)Nc2cc(C)nc(C)n2)cc1	-2.1
COc1cc(-c2oc3cc(O)cc(O)c3c(=O)c2O[C@@H]2O[C@H](CO)[C@@H](O)[C@H](O)[C@H]2O)ccc1O[C@@H]1O[C@H](CO)[C@@H](O)[C@H](O)[C@H]1O	-8.9
CCc1ccccc1NC(=O)CN(C)S(=O)(=O)c1c(C)cc(C)cc1C	1.0
O=C(CSc1nnc(-c2ccc(Br)cc2)o1)Nc1ccccc1Cl	-10.3
O=C(CCCCCC(=O)Nc1ccccc1O)N/N=C/[C@H](O)[C@@H](O)[C@H](O)CO	-8.3
COc1ccc(OCC(=O)Nc2cc(OC)c(Cl)cc2OC)cc1	19.6
Cc1ccc(-n2c(Cn3ncc4ccccc4c3=O)n[nH]c2=S)c(Br)c1	-5.9
CC1(CCOC2OC(CO)C(O)C(O)C2O)CCC2C(=CCC3C(C)(C(=O)O)CCCC23C)C1 (stereo not drawn)	12.8
COc1ccc(OC)c(NC(=O)COc2ccc(C(C)(C)C)cc2)c1	35.3
O=C1CC(c2ccccc2F)C2=C(CC(c3ccc(F)cc3)CC2=O)N1 (stereo not drawn)	2.0
N#CCc1ccc(NC(=O)CN2C(=O)c3ccccc3S2(=O)=O)cc1	-9.2
CC1(C)CC[C@]2(C(=O)O[C@@H]3O[C@H](CO)[C@@H](O)[C@H](O)[C@H]3O)CC[C@]3(C)C(=CCC4[C@@]5(C)CC[C@H](OC6O[C@H](CO)[C@@H](O)[C@H](O[C@@H]7O[C@H](CO)[C@@H](O)[C@H](O)[C@H]7O)[C@H]6O)C(C)(C)C5CC[C@]43C)[C@@H]2C1 (stereo partly drawn)	-17.6
CS(=O)(=O)N(CC(=O)Nc1ccc(Cl)c(Cl)c1)c1cc(Cl)cc(Cl)c1	5.4
SMILES	EZH2 inh
O=C(O)CCCCCC(=O)N/N=C/c1ccc(N(c2ccccc2)c2ccccc2)cc1	60.9*
COc1cc(Br)c(/C=N/NC(=O)c2ccccc2O)cc1OC	67.1*
CN(C)S(=O)(=O)N(CC(=O)O)c1ccccc1	15.9
COc1ccc(CN=Cc2ccc(C(F)(F)F)cc2)cc1	-2.5
C=CCOC(=O)C1=C[C@H](c2csc3ccccc23)C[C@H](OCc2ccc(CO)cc2)O1	59.2*
COc1ccc(/C=N/NC(=O)c2ccc(C(=O)NO)cc2)c(OC)c1	-0.6
COc1cc(O)c(C(=O)/C=C/c2ccc(OC)c(OC)c2)c(OC)c1	8.6
O=C(COc1cccc(C(F)(F)F)c1)NCc1ccco1	-1.3
C/C=C/[C@H](CC(=O)N1Cc2ccccc2C[C@H]1CO)[Si](C)(C)c1ccc(OC)cc1	56.7*
C[C@@H]1CC[C@]2(C(=O)OC3OC(CO)C(OC4OC(CO)C(O)C(O)C4O)C(O)C3O)CC[C@]3(C)C(=CCC4[C@@]5(C)CC[C@H](O)[C@](C)(C(=O)O)C5CC[C@]43C)C2[C@]1(C)O (stereo partly drawn)	60.5*
O=C(CN1CCCCC1)Nc1sc2c(c1C(=O)Nc1ccc(Br)cc1)CCC2	-16.0
O=C(CCCCCCC(=O)Nc1ccccc1O)N/N=C/c1cccc(Oc2ccccc2)c1	41.2
CC(=O)Nc1ccc(-c2nnc(SCC(=O)Nc3ccc(Cl)cc3Cl)n2C)cc1	15.2
CO[C@H](CN(C)S(=O)(=O)c1ccc(C)cc1)[C@H](C)CN(Cc1ccccc1Cl)[C@@H](C)CO	42.0
COC(=O)CCCCCCC(=O)N/N=C/c1ccccc1	22.0
O=C(COc1ccccc1)Nc1ccc2oc(-c3ccc(Cl)cc3)nc2c1	-12.3
COc1cc(C2c3c(cc(OC)c(O)c3OC)CC(CO)C2COC2OC(CO)C(O)C(O)C2O)cc(OC)c1O (stereo not drawn)	100.6*
O=C(CSc1nc(O)cc(=O)[nH]1)N(c1ccccc1)c1ccccc1	-15.4
Cn1c(CN2CCOCC2)nnc1SCC(=O)Nc1cc(C(F)(F)F)ccc1Cl	-13.9
C[C@H]1CN([C@@H](C)CO)S(=O)(=O)c2ccc(Br)cc2O[C@H]1CN(C)Cc1ccccc1	-4.9
COC(=O)c1ccccc1NC(=O)c1ccc(NC(=O)COc2ccccc2)cc1	9.7
CC(C)=CCc1cc(/C=C2\OC(=O)C(c3cc4c(cc3O)OC(C)(C)CC4)C2=O)ccc1O (stereo not drawn)	77.7*
O=C(N/N=C/c1ccc(O)c2ccccc12)c1ccccc1O	10.2
CC(C)Cc1nc(SC(C)C(=O)Nc2ccc(Cl)cc2)n[nH]1 (stereo not drawn)	-5.5
O=C(CCCC(=O)Nc1ccc2ccccc2c1)Nc1ccc2ccccc2c1	13.2
Cc1cc(C)c(NC(=O)CSc2nc(-c3ccccc3)c(-c3ccccc3)[nH]2)c(C)c1	10.6
O=C(CSc1nc(-c2ccccc2)cc(-c2ccccc2)n1)Nc1cccc([N+](=O)[O-])c1	-3.0
